DAX1 inh-1: inhibitors of DAX1 repression of SF-1 activated StAR promoter | inhibition, % at 6.8 µM | HEK293T StAR-luciferase reporter, SF-1/DAX-1 repression relief | hit rate 1.1% among 370,000;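 active = inhibition above the mean over all tested compounds plus 3 SD, cut at about 3.6% in these data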;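 also: 0% = DAX-1 cells with DMSO and 100% = cells lacking DAX-1 with DMSO; higher inhibition means more luminescence from relief of DAX-1 repression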
DAX1 inh-2: NR0B1 (DAX1) inhibition | P51843 | HEK293 Gal4-DAX1 luciferase reporter, luminescence | inhibition, % at 6.75 µM | hit rate 0.99% among 340,000 | AID 504766;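 active = inhibition above the mean over all tested compounds plus 3 SD, cut at about 4.2% in these data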;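 also: 0% = DAX1-transfected cells with DMSO and 100% = empty-vector control cells with DMSO; inhibition shows as a rise in luminescence from relieved DAX1 repression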
AHR act: activators of human aryl hydrocarbon receptor; AHR-responsive luciferase reporter cells, luminescence; activation, % at 5 µM; hit rate 2.5% among 320,000; in the data active = activation above about 47%;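 also: 0% = vehicle wells and 100% = reference agonist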
Target sequence (P35869 whole entry, looked up): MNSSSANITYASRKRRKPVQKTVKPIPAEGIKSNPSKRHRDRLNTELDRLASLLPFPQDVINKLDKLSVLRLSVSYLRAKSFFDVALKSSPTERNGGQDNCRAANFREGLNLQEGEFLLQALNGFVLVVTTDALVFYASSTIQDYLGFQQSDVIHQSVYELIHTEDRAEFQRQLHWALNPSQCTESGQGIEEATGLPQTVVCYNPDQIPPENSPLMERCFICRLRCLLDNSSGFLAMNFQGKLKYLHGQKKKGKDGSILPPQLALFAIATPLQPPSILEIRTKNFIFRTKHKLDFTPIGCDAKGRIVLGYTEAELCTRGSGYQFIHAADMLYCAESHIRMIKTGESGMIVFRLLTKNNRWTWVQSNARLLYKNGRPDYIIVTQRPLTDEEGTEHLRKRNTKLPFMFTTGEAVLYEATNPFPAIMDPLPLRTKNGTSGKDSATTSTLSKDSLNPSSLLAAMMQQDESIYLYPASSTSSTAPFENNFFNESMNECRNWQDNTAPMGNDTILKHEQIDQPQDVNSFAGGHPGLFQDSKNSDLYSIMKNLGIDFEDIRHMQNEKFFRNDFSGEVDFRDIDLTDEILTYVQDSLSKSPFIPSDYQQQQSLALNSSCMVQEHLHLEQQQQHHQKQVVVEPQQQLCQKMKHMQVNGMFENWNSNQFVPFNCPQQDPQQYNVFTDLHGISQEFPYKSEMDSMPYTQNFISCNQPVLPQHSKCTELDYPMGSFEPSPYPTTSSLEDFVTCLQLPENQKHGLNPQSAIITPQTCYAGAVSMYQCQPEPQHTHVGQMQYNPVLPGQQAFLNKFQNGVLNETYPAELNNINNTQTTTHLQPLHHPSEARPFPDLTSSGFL
hcDAF-12 act: H. contortus DAF-12 activation, primary screen | HEK293 hcDAF-12 lit1-tk-luc reporter, luminescence; 0% DMSO, 100% Δ7-dafachronic acid | activation, % at 6.8 µM | hit rate 1.4% among 370,000 | AID 652067;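 active = activation above the mean of all tested compounds plus 3 SD, cut at about 5.5% in these data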;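 also: 100% = response to 3 µM Δ7-dafachronic acid high control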
hgDAF12 agonist: activates the H. glycines DAF-12 receptor ligand-binding domain. activation, % at 6.8 µM. HEK293 GAL4-hgDAF12 UAS-luciferase reporter, agonist luminescence; normalized to butyrate control. hit rate 1.8% among 370,000;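 active = activation above a cutoff set at the mean of all screened compounds plus 3 SD, cut at about 10% in these data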;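 also: 0% = DMSO wells and 100% = sodium butyrate wells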
ssDAF-12 act: activators of S. stercoralis DAF-12 nuclear receptor; HEK293 ssDAF-12/GRIP1 lit1-tk-luc reporter, luminescence; % of 3 µM dafachronic acid response; AID 652126; hit rate 1% among 370,000; activation, % at 6.8 µM;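 active = activation above the mean over all tested compounds plus 3 SD, cut at about 0.9% in these data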;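 also: 0% = DMSO-only wells and 100% = 3 µM delta7-dafachronic acid wells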
AHR act confirm: human AHR activation, confirmation; shares compounds with AHR act; human cells, AHR-responsive luciferase reporter, luminescence; activation, % at 9 µM; hit rate 87% among 2,300; in the data active = activation above about 49%;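 also: HepG2 hepatoma cells carrying a DRE-driven firefly luciferase reporter; 0% = vehicle wells and 100% = reference agonist wells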
PXR counter: activates human PXR in AHR activator counter-screen; shares compounds with AHR act; cell-based PXR reporter, luciferase luminescence; activation, % at 11.6 µM; hit rate 88% among 2,300; in the data active = activation above about 11%;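 also: human hepatoma DPX-2 cells expressing full-length human PXR; 0% = DMSO and 100% = reference agonist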
An asterisk follows results filed as active; nt = no result shown. Hits are enriched below; roughly 5.7% of the tested compounds scored in any of these assays.

SMILES | DAX1 inh-1 | DAX1 inh-2 | AHR act | hcDAF-12 act | hgDAF12 agonist | ssDAF-12 act | AHR act confirm | PXR counter
CCOC(=O)CNc1nc(Cl)nc(NC(C)(C)C)n1 | 1 | 0 | 0 | 0 | 4 | -1 | nt | nt
COc1ccc(C)cc1NC(=O)c1ccc2c(c1)OCO2 | 0 | 3 | 104* | 3 | 6 | 1 | 116* | 26*
CNC(=O)c1c(NC(=O)c2nc3ccccc3s2)sc2c1CCC2 | nt | 0 | 112* | nt | nt | nt | 79* | 29*
CS(=O)(=O)c1ccc(Cl)c(NC(=O)COC(=O)CNC(=O)c2ccccc2)c1 | 0 | 1 | 1 | -1 | 1 | 0 | nt | nt
O=C(Nc1ccccc1OC(=O)c1ccc(Cl)cc1)c1ccc(Cl)cc1 | 1 | 3 | 79* | 6 | 9 | 1 | 83* | nt
CC(c1nnc(SCC(=O)N2CCc3ccccc32)n1-c1ccc(Cl)cc1)N(C)C (centres undefined) | -1 | 2 | 3 | 0 | -1 | -1 | nt | nt
CCCCNC(=O)c1ccc2c(c1)N(C)C(=O)c1ccccc1S2 | 0 | 1 | 11 | -2 | 1 | -2 | nt | nt
Cc1cc2c(C)nc(-c3ccccc3)nc2o1 | 2 | 2 | 116* | 1 | 2 | 0 | 159* | 39*
Cc1ccc(OCCOc2ccc(Br)cc2/C=N\NC(N)=O)cc1 | 0 | 0 | 92* | -2 | 1 | -1 | 27 | 6
c1ccc(-c2cccc3[nH]cc(-c4ccccc4)c23)cc1 | 0 | nt | nt | -1 | -1 | -1 | nt | nt
O=C(/C=C\c1cccs1)c1c(O)ccc2ccc(=O)oc12 | -1 | 0 | 85* | 4 | 5 | 0 | 97* | nt
COc1cccc(C(=O)c2ccccc2NC(C)=O)c1 | 0 | -1 | nt | 0 | 3 | -1 | nt | nt
O=C1C(=O)N(Cc2ccccc2)C(=O)N1CCN1C(=O)c2ccccc2C1=O | -1 | 4 | 0 | -1 | -2 | -1 | nt | nt
O=C(O)c1cccnc1SC1CC(=O)N(c2ccccc2)C1=O (centres undefined) | 0 | 1 | 1 | 0 | 0 | -1 | nt | nt
O=C(Nc1cccc(C(F)(F)F)c1)C1(c2ccccc2)CC1 | 0 | -1 | 1 | -1 | 6 | -2 | nt | nt
COc1ccc(-c2cc(-c3cc(OC)ccc3O)[nH]n2)cc1 | 1 | 3 | 159* | 5 | 13* | 0 | 140* | 18*
COc1cc2sc(-c3ccc(S(C)(=O)=O)cc3)c(C(=O)NCc3ccc(C)o3)c2cc1OC | 0 | -2 | 3 | -1 | 1 | -1 | nt | nt
COc1ccc(N2CCN(c3cc(C)c4ccc(O)cc4n3)CC2)cc1 | 0 | 0 | 132* | -1 | -3 | -1 | 71* | nt
Cc1cc(=O)[nH]c(N/N=C/c2ccc(Br)s2)n1 | 0 | 1 | 81* | -1 | 2 | -1 | 66* | nt
Cc1ccc(-c2nc(SCC(=O)NCC3CCCO3)c(-c3ccc(Cl)cc3)[nH]2)cc1 (centres undefined) | 3 | 2 | 86* | 0 | 1 | 0 | 73* | 73*
Cc1ccc(C(=O)NCC(=O)OC2CCCCC2=O)cc1C (centres undefined) | 1 | 1 | 4 | 2 | 1 | 0 | nt | nt
C/C(=N/Nc1ccc(F)cc1)c1ccc(Cl)s1 | 0 | 1 | 84* | 3 | -1 | 0 | 68* | nt
O=C(Nc1ccccc1OCc1ccccc1)c1ccccc1Br | -1 | 1 | 103* | -1 | 2 | -1 | 105* | 43*
CC(C)(C)Cc1nc(-c2ccccn2)no1 | 1 | 0 | 1 | 1 | 2 | 0 | nt | nt
CCCn1c(SCC(=O)N2CCCc3ccccc32)nc2c1c(=O)n(C)c(=O)n2C | 0 | -2 | 4 | -1 | -2 | -1 | nt | nt
SMILES | DAX1 inh-1 | DAX1 inh-2 | AHR act | hcDAF-12 act | hgDAF12 agonist | ssDAF-12 act | AHR act confirm | PXR counter
CCCNC(=O)c1ccc(COc2ccc(CCC)cc2OC)o1 | 0 | 1 | 80* | -1 | -2 | -1 | 80* | 41*
CCN(CC)S(=O)(=O)c1ccc(OC)c(N)c1 | 1 | 2 | -2 | 1 | 2 | -1 | nt | nt
C=CCn1c(O)c(N=NC(=S)Nc2ccccc2F)c2ccccc21 | -3 | -2 | 137* | -3 | -6 | -2 | 83* | 79*
Cc1cc(C)n(-c2nc(-c3cccc(Cl)c3)cs2)n1 | 2 | 1 | 109* | 2 | 7 | 0 | 101* | 22*
CSCCC(NS(=O)(=O)c1cccc(C(F)(F)F)c1)C(=O)N1CCN(C(=O)c2ccco2)CC1 (centres undefined) | 1 | 0 | nt | -1 | 0 | -1 | nt | nt
Cn1c(=O)n(CCc2ccccc2)c2ccccc21 | 0 | 0 | 125* | 1 | 1 | -1 | 111* | 40*
C=C(C)c1cccc(C(C)(C)NC(=O)N2CC(C)OC(C)C2)c1 (centres undefined) | 0 | -1 | -2 | -1 | -1 | -1 | nt | nt
CCC(C)C(=O)Nc1nc(C)c(-c2csc(Nc3ccccc3OC)n2)s1 (centres undefined) | 1 | 1 | 110* | 0 | 1 | -1 | 85* | 51*
CCOC(=O)c1oc2ccccc2c1NC(=O)COC | -1 | 0 | 89* | 0 | 1 | 0 | 104* | 15*
CC12CCC(=O)N1C(C(=O)Nc1nc3ccc(S(C)(=O)=O)cc3s1)CS2 (centres undefined) | -1 | 1 | 2 | -1 | 3 | -1 | nt | nt
Cn1ncc(Cl)c1C(=O)Nc1ccc(Cl)cn1 | 0 | 1 | 143* | 0 | 2 | -1 | 129* | 29*
COc1ccc(NC(=S)N2CCN(Cc3ccccc3)CC2)c(OC)c1 | 0 | 0 | 4 | 0 | -2 | -2 | nt | nt
CCCOc1ccccc1-c1nc2c([nH]1)c(=O)[nH]c(=O)n2C | -1 | 1 | 137* | -1 | 1 | -1 | 79* | 34*
CSCCC(NS(=O)(=O)c1ccc(C)cc1)C(=O)N1CC=C(c2ccccc2)CC1 (centres undefined) | 3 | 1 | 0 | 0 | 0 | -1 | nt | nt
COc1ccc(OCC(=O)NCc2cccnc2)cc1 | -1 | 0 | 14 | -2 | 0 | -1 | nt | nt
COC(=O)CSc1nnc(CNc2ccc(Cl)cc2)n1Cc1ccccc1 | 0 | -1 | 3 | 1 | 3 | 0 | nt | nt
Nc1nc(-c2ccccc2)nc(-c2ccccc2O)n1 | -1 | 0 | 84* | 4 | 4 | 0 | 107* | 13*
Cn1cc(/C=C2/SC(=O)N(c3ccccc3)C2=O)c2ccccc21 | 1 | -1 | 101* | 4 | 6 | 0 | 87* | 17*
COc1ccccc1NS(=O)(=O)c1cccc(NC(=O)Nc2ccccc2)c1 | -1 | -2 | 9 | -4 | -1 | -2 | nt | nt
COC(=O)C1=C(C)N(c2ccc(OC)cc2)C(C)=C(C(=O)OC)C1c1ccc(OC)cc1 | 1 | nt | 0 | 0 | -2 | 0 | nt | nt
